Measured values reported in the supplement of paper PMC12636033.
± gives the standard deviation of the averaged measurements. The full ranking holds about 33,000 sequences; the median of “E-score (rank enrichment, -0.5 to 0.5)” is about -0.0043, and the highest 2% start at about 0.24. Only a selection was taken, and the highest values are over-represented in it overall.

Test system: 2Sp-muMax20 (muMax20 with two 2,6-bis(methyl)pyridine Cys staples)
Test: PBM 8-mer E-score (E-score (rank enrichment, -0.5 to 0.5)); higher = stronger preferential binding
Procedure: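 Protein binding microarray (universal PBM chip covering all 10-mers in fixed probe flanks) with chemically synthesized human Max(13-93) bHLH-LZ analogs (not full-length Max) bearing noncanonical residues (hArg, Tha, Aib, Nle at 65) and aromatic Cys staples. Read-out per 8-mer (and its reverse complement): E-score (rank-based enrichment, -0.5 to 0.5) and Z-score of median probe intensity.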

Row | Sequence | PBM 8-mer E-score
1 | ATCAAGCA | -0.065 ± 0.053
2 | CAACTCGA | -0.0837 ± 0.0059
3 | AATCAACA | 0.262 ± 0.024
4 | GTTAATGA | 0.181 ± 0.1
5 | GCCTTAGC | -0.154 ± 0.029
6 | ATCTAAGA | -0.0722 ± 0.047
7 | ATCATGAT | 0.257 ± 0.011
8 | GATTATAA | 0.154 ± 0.034
9 | ATGGGGCC | -0.0651 ± 0.11
10 | ATATATAC | 0.252 ± 0.015
11 | AACGTTGG | -0.0574 ± 0.07
12 | AATAAAGG | 0.0234 ± 0.076
13 | CGGAATTC | -0.121 ± 0.019
14 | CTACAGTA | 0.136 ± 0.017
15 | AACGTCTG | -0.086 ± 0.17
16 | ATTCGTTG | -0.0514 ± 0.066
17 | AGAGTCAA | -0.0327 ± 0.08
18 | AATTATCA | 0.198 ± 0.045
19 | CTTAATGC | 0.25 ± 0.014
20 | AATTTGGG | 0.254 ± 0.017
21 | AATACTTA | 0.05682 ± 0.00026
22 | CAGCATGC | 0.245 ± 0.055

Row | Sequence | PBM 8-mer E-score
23 | ATATCATA | 0.255 ± 0.085
24 | AAAATAAA | 0.103 ± 0.018
25 | CAGTCTCA | -0.0913 ± 0.013
26 | GATGTACA | 0.165 ± 0.009
27 | AGCGTGTA | 0.1194 ± 0.0008
28 | CTTACTAC | 0.122 ± 0.0036
29 | CTATTCAG | 0.00673 ± 0.056
30 | CGAGAAAA | -0.0823 ± 0.086
31 | CCCGCCAG | -0.131 ± 0.01
32 | ATACCAGA | 0.118 ± 0.019
33 | GGGGTCGA | -0.0201 ± 0.04
34 | ATGTGTTG | 0.254 ± 0.023
35 | ACTATTAA | 0.157 ± 0.022
36 | GAGGGTTA | 0.064 ± 0.0085
37 | AAGAGACA | 0.252 ± 0.042
38 | ATGTTTTA | 0.0882 ± 0.015
39 | GCCTCAAC | 0.0347 ± 0.072
40 | AAATACGC | 0.236 ± 0.058
41 | ATTAGAAG | 0.138 ± 0.075
42 | ACAAGAGA | -0.031 ± 0.039
43 | AAAATCAA | -0.044 ± 0.037
44 | ACGAAGAA | 0.16 ± 0.06

Row | Sequence | PBM 8-mer E-score
45 | GGAATACC | -0.138 ± 0.015
46 | TACCCTGA | 0.0285 ± 0.0041
47 | ACGCATAG | -0.0802 ± 0.035
48 | ACCTGGAT | -0.149 ± 0.028
49 | AATAGGTA | 0.198 ± 0.0069
50 | AGCTTAGG | -0.22 ± 0.016
51 | CTGATACA | -0.0277 ± 0.11
52 | AGTCATAA | 0.037 ± 0.035
53 | CCCAAAGC | -0.158 ± 0.047
54 | AGCTCAGA | -0.181 ± 0.0029
55 | GACCCTTA | -0.0689 ± 0.0029
56 | GGGTGCAC | -0.0471 ± 0.01
57 | GTGCGTAA | 0.0529 ± 0.0043
58 | ACGTGTCG | 0.18 ± 0.033
59 | ACGCATGA | 0.136 ± 0.0059
60 | CACACATA | 0.061 ± 0.0022
61 | ATTATACA | 0.0914 ± 0.033
62 | ATAACGTG | 0.293 ± 0.018
63 | ATACAGCG | -0.089 ± 0.017
64 | ATAATACA | 0.271 ± 0.0055
65 | AACGCTCG | 0.0415 ± 0.059
66 | AAAAGCGC | 0.236 ± 0.064

Row | Sequence | PBM 8-mer E-score
67 | ATTTTATG | 0.0502 ± 0.14
68 | AATATAGT | 0.152 ± 0.037
69 | TATGATAA | 0.0434 ± 0.066
70 | CGGGTCAC | -0.118 ± 0.034
71 | GAGTAAGC | -0.0367 ± 0.065
72 | CCTTATGC | 0.0835 ± 0.078
73 | ATATACGG | 0.0505 ± 0.015
74 | TGGCGTAA | 0.0766 ± 0.16
75 | CAATAATG | 0.0692 ± 0.049
76 | TCGCGCGA | 0.265 ± 0.11
77 | TAACATTA | 0.114 ± 0.082
78 | AAGCTGCT | -0.0983 ± 0.048
79 | ATTCATTC | 0.305 ± 0.013
80 | ATTAATGA | 0.276 ± 0.074
81 | CAGAGGTC | -0.182 ± 0.051
82 | AATTCCCA | 0.23782 ± 0.00023
83 | ATTCATTG | 0.161 ± 0.087
84 | GTTAACAA | 0.239 ± 0.026
85 | GTTTAGGA | -0.13 ± 0.036
86 | AACGCGAG | 0.0185 ± 0.046
87 | CACCTGAC | 0.0247 ± 0.0091
